Results filed as inconclusive are left out. Activity calls are given as the source filed them. Unless noted, the call rests on the fitted dose curve; in most records, active means well fitted cell-killing curve with a large enough effect; inconclusive means small, poorly fitted or top-dose-only effect; inactive means flat fitted curve, though single readings scatter.
Columns and labels:
[1] = Cell Viability - LYMP2-002 (AID 977);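 further: series mostly up to about 92 µM; compound exposure lasted 24 h at 37 °C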
In short: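 Human lymphoblastoid cells, 2500/well, complete medium; 5 h 37 C settle; compound 24 h 37 C; CellTiter-Glo, 30 min RT; luminescence. Decrease in ATP = cytotoxicity; AC50 via Hill equation.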

[2] = Cell Viability - LYMP2-006 (AID 978); further: series mostly up to about 92 µM; nearly all actives have a fitted effect of over 60% in size
In short: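 Human lymphoblastoid cells, 2500 per well, were preincubated 5 hr at 37 C, then exposed to compounds for 24 hr at 37 C in complete medium. Viability was read as intracellular ATP by CellTiter-Glo luminescence; AC50 from Hill-equation fits of qHTS concentration-response data.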

[3] = Cell Viability - LYMP2-007 (AID 979);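 further: cells exposed to compound for 24 h before reading; nearly all actives have a fitted effect of over 60% in size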
In short: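 Cells are seeded at 2500 per well and rested 5 hr. Compounds are then added over a concentration series for 24 hr at 37 C. CellTiter-Glo is added for 30 min at room temperature before luminescence reading.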

[4] = Cell Viability - LYMP2-008 (AID 980); further: nearly all actives have a fitted effect of over 60% in size
In short: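 Cells seeded at 2500/well and rested 5 hr at 37 C; compounds added over a concentration range and incubated 24 hr at 37 C; CellTiter-Glo added, 30 min at room temperature; luminescence read and AC50 fitted with Hill model.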

[5] = Cell Viability - LYMP2-010 (AID 981); further: nearly all actives have a fitted effect of over 55% in size
In short: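 Steps: seed 2500 LYMP2-010 cells per well; incubate 5 hr at 37 C; add compound; incubate 24 hr at 37 C; add CellTiter-Glo, wait 30 min at room temperature; read luminescence. Concentration-response fitted to Hill equation for AC50.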

[6] = Cell Viability - LYMP2-012 (AID 982);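 further: cellular ATP by luciferase luminescence where a drop means cytotoxicity; cells exposed to compound for one day before reading; nearly all actives have a fitted effect of over 55% in size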
[7] = Cell Viability - LYMP2-014 (AID 983); further: series mostly up to about 92 µM; nearly all actives have a fitted effect of over 50% in size
In short: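 Cells are plated at 2500/well and left 5 hr at 37 C. Compounds are added across a concentration range and incubated 24 hr at 37 C in complete medium. CellTiter-Glo is added, and luminescence is read after 30 min at room temperature.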

[8] = Cell Viability - LYMP2-016 (AID 984); further: nearly all actives have a fitted effect of over 55% in size
In short: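 Human lymphoblastoid cells (LYMP2-016), 2500/well in complete medium, preincubated 5 hr at 37 C, then compound-treated 24 hr at 37 C. Intracellular ATP read by CellTiter-Glo luminescence after 30 min at room temperature; AC50 from Hill-equation concentration-response fits.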

[9] = Cell Viability - LYMP2-018 (AID 985);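 further: compound exposure lasted 24 hr at 37 °C; nearly all actives have a fitted effect of over 50% in size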
In short: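 Seed 2500 lymphoblastoid cells per well, incubate 5 hr at 37 C, add compound and incubate 24 hr at 37 C, add CellTiter-Glo, wait 30 min at room temperature, then read luminescence.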

[10] = Cell Viability - LYMP2-020 (AID 986); further: series mostly up to about 92 µM; nearly all actives have a fitted effect of over 55% in size
In short: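 Seed 2500 cells per well and incubate 5 hr at 37 C. Add compounds at a concentration series and incubate 24 hr at 37 C. Add CellTiter-Glo, wait 30 min at RT, read luminescence, and fit a Hill curve for AC50.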

[11] = Cell Viability - LYMP2-022 (AID 987); further: nearly all actives have a fitted effect of over 55% in size
In short: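 Cells were seeded at 2500 per well, rested 5 hr at 37 C, and treated with titrated compounds for 24 hr at 37 C. Cellular ATP was then quantified by luciferase luminescence, and AC50 values were derived from Hill-modelled concentration-response curves.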

[12] = Cell Viability - LYMP2-024 (AID 988); further: nearly all actives have a fitted effect of over 60% in size
In short: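 qHTS cytotoxicity, human lymphoblastoid line, complete medium; 24 h cpd treatment, 37 C; CellTiter-Glo ATP luminescence readout; tetraoctylammonium bromide positive control; AC50 via Hill fit.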

[13] = Cell Viability - LYMP2-026 (AID 989); further: nearly all actives have a fitted effect of over 50% in size
In short: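 Cells are seeded at 2500 per well and held 5 hr at 37 C. Compounds are added in concentration series for 24 hr, then CellTiter-Glo reagent is applied and luminescence read.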

[14] = Cell Viability - LYMP1-002 - Assay at 24 hr (AID 993)
In short: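 Acute toxicity is measured as concentration-dependent loss of cellular ATP in a human lymphoblastoid line (Coriell LYMP1-002) after 24 h treatment in complete medium. ATP is quantified by luciferase luminescence and AC50 derived by Hill modelling.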

[15] = Cell Viability - LYMP1-002 - Assay at 40 hr (AID 994); further: nearly all actives have a fitted effect of over 60% in size
In short: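 Cells are plated at 2500 per well and rested 5 hr at 37 C. Compounds are added and incubated 40 hr at 37 C. CellTiter-Glo reagent is added for 30 min at room temperature before luminescence is read.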

[16] = qHTS Assay for Identification of Small Molecule Inducers of Hypoxia Response (AID 2120; active means well fitted curve in the direction sought with a large enough effect in the signal ratio, with a control signal flat, not every such curve was filed as active; the % refers to the signal ratio)
In short: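 Cell-based qHTS for reporter induction: hypoxia response element controlled beta-lactamase in ME-180 cells. Compounds incubated 17 h at 37 degrees C; activity from blue/green (460/530 nm) ratio, inducers ranked by AC50.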

[17] = biological target: Estrogen receptor (Homo sapiens) (UniProt P03372); assay: qHTS assay for small molecule antagonists of estrogen receptor alpha signaling (AID 588513; active means well fitted curve in the direction sought with a large enough effect in the signal ratio, with a control signal flat, not every such curve was filed as active; the % refers to the signal ratio)
Sequence of Estrogen receptor (Homo sapiens) (P03372 whole entry, looked up): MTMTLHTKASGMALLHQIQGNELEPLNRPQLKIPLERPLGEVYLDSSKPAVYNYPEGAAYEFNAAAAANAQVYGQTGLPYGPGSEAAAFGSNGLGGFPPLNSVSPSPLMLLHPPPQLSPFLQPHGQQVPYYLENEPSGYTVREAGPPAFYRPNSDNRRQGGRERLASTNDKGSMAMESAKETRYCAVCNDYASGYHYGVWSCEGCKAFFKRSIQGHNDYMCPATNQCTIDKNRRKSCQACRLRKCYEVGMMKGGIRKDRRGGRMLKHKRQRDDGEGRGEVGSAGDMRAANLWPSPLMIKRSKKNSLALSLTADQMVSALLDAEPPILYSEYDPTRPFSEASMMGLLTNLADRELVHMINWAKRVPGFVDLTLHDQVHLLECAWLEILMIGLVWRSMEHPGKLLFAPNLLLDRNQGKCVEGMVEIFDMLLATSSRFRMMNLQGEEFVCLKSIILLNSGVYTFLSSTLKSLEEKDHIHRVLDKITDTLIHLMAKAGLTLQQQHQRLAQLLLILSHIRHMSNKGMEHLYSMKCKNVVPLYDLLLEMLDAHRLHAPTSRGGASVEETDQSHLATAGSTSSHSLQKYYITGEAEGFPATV
In short: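 ER-alpha-UAS-bla GripTite HEK 293 cells in medium with 2% charcoal/dextran-treated FBS were preincubated 4 h at 37 C, dosed with compound (1:2 titration), stimulated with 0.5nM 17-beta-estradiol for 18 h, then read by CCF4 beta-lactamase fluorescence.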

[18] = biological target: Androgen receptor (Homo sapiens) (UniProt P10275); assay: qHTS assay for small molecule antagonists of androgen receptor signaling (AID 588516; active means well fitted curve in the direction sought with a large enough effect in the signal ratio, with a control signal flat, not every such curve was filed as active; the % refers to the signal ratio)
Sequence of Androgen receptor (Homo sapiens) (P10275 whole entry, looked up): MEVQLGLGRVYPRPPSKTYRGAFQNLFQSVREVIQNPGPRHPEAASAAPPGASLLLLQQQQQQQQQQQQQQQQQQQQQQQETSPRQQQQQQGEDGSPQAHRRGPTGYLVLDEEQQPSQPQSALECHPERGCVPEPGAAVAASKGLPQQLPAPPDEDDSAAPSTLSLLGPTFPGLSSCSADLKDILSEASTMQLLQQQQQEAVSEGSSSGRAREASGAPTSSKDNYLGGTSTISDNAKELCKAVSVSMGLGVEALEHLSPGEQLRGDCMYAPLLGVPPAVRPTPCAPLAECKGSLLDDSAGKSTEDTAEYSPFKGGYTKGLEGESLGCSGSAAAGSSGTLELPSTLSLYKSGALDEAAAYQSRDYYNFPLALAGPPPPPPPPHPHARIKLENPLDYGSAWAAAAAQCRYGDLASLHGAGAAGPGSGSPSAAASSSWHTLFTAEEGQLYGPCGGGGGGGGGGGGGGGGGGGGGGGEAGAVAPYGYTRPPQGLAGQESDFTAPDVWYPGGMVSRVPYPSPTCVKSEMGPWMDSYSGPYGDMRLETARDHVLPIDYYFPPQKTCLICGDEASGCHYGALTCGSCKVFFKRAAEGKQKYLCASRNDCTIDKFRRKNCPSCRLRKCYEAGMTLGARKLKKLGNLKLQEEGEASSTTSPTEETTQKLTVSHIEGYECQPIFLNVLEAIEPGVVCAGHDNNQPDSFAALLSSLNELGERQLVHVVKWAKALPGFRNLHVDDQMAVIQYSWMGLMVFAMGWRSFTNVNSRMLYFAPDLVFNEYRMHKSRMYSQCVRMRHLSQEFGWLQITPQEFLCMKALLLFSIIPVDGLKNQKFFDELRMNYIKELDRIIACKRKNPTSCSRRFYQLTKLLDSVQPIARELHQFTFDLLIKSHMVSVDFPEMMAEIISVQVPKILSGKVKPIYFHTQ
In short: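 AR-UAS-bla-GripTite HEK 293 cells (2000/well, 5 h at 37 C) received compound titrations, then R1881 at 10 nM final; after 16 h at 37 C, CCF4 dye 2 h RT, beta-lactamase fluorescence read; IC50 from Hill fits.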

[19] = biological target: Estrogen receptor (Homo sapiens) (UniProt P03372); assay: qHTS assay for small molecule agonists of estrogen receptor alpha signaling (AID 588514; calls by dose curve; further: nearly all actives have a fitted effect of over 70% in size)
In short: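 Efficacy is expressed against 20 nM 17-beta-estradiol (100%) and DMSO basal (0%); EC50 from Hill equation. Assay: beta-lactamase reporter in ER-alpha-UAS-bla HEK 293 cells, 18 h compound incubation, CCF4 detection.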

Measured: Potency

Cc1cc(C(=O)O)ccc1[N+](=O)[O-]
not listed: [18] | [19]
inactive: all other assays above

NC=O
not listed: [17] | [18] | [19]
inactive: all other assays above

COc1ccccc1[N+](=O)[O-]
not listed: [15] | [17] | [18] | [19]
inactive: all other assays above

Cc1ccc(C)c([N+](=O)[O-])c1
not listed: [15] | [17] | [18] | [19]
inactive: all other assays above

CCCOCC(C)OCC(C)O (configuration not stated)
not listed: [4] | [17] | [19]
inactive: all other assays above

C[C@@H]1CC2(OC[C@]3(C)O[C@H]23)O[C@H]2C[C@@]3(C)[C@@H]4CC[C@H]5C(C)(C)C(O[C@@H]6OC[C@@H](O)[C@H](O)[C@H]6O)CC[C@@]56C[C@@]46CC[C@]3(C)[C@@H]12 (some centres not stated)
not listed: [3] | [5] | [10] | [17] | [18]
inactive: all other assays above

CCN(CC)c1cccc(O)c1
not listed: [4] | [14] | [15] | [18] | [19]
inactive: all other assays above

CCOC(C)(C)C
not listed: [3] | [8] | [18] | [19]
inactive: all other assays above

CCN(C(=O)N(CC)c1ccccc1)c1ccccc1
not listed: [15] | [17] | [18] | [19]
inactive: all other assays above

O=Cc1ccc(Cl)cc1
not listed: [17] | [19]
inactive: all other assays above

CC(C)Cc1nccs1
not listed: [15] | [17] | [18] | [19]
inactive: all other assays above

CC(=O)OCCC(C)C
not listed: [17] | [18] | [19]
inactive: all other assays above

CCNc1ccccc1
not listed: [17] | [18] | [19]
inactive: all other assays above

C=Cc1ccc(C=C)cc1
not listed: [15] | [17] | [18]
inactive: all other assays above

O=C(O)c1ccc(C(=O)O)cc1
not listed: [17] | [18] | [19]
inactive: all other assays above

CSc1ccc(C=O)cc1
not listed: [17] | [18] | [19]
inactive: all other assays above

CCOCCO
not listed: [17] | [18] | [19]
inactive: all other assays above

CC/C=C1/OC(=O)c2ccccc21
not listed: [5] | [9] | [17] | [19]
inactive: all other assays above

[O-]/[N+](=N\O)c1ccccc1
not listed: [17] | [18]
inactive: all other assays above
